Measured values published in PMC8769072, “Proteome‐scale mapping of binding sites in the unstructured regions of the human proteome” (Molecular Systems Biology, 2022).

CLTC 1-364, Q00610, sequence (Q00610 1-364): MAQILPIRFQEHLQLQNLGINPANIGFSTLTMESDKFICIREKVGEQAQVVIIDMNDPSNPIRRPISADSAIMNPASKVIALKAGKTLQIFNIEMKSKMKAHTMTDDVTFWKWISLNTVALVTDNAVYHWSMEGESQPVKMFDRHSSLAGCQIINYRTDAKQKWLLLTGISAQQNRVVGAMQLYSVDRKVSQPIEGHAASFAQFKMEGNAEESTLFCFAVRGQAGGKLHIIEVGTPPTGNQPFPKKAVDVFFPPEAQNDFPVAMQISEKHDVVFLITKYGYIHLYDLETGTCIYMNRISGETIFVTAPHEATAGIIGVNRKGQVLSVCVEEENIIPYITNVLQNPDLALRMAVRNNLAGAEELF
CEP55 160-217, Q53EZ4, sequence (Q53EZ4 160-217): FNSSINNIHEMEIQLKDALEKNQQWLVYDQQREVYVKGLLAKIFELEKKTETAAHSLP
CRK 124-198, P46108, sequence (P46108 124-198): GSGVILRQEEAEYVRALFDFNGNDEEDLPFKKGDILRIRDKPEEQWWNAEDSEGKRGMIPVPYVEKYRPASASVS
AP2B1 700-937, P63010, sequence (P63010 700-937): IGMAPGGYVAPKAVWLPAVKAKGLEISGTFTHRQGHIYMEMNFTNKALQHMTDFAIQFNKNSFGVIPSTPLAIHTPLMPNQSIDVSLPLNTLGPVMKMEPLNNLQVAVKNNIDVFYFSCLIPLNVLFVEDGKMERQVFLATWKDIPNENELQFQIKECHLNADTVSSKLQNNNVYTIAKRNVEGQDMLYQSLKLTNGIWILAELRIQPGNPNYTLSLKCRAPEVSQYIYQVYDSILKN

PPPLPPKPRISSYPED [MAP4K5, Q9Y4K4]
selected by phage display (CRK 124-198, P46108): confidence 2 (active)

MAVGPPDAPVGGPLTF [INO80E, Q8NBZ0]
selected by phage display (CEP55 160-217, Q53EZ4): confidence 2 (active)

WNLLQQQTTTTSSKNL [KRT4, P19013]
selected by phage display (CALM1 2-149, P0DP23): confidence 3 (active)

PALPSKLLSSGSAKAD [IL17RD, Q8NFM7]
selected by phage display (CRK 124-198, P46108): confidence 3 (active)

PPSQSYGGGPAQVPLP [ANXA7, P20073]
selected by phage display (CEP55 160-217, Q53EZ4): confidence 2 (active)

EHNLITWTDGPPPVQF [MAU2, Q9Y6X3]
selected by phage display (CLTC 1-364, Q00610): confidence 4 (active)

KEPPAKVPEVPKKIVV [TTN, Q8WZ42]
selected by phage display (CRK 124-198, P46108): confidence 3 (active)

NSTSRPTLPVKSLAQR [SZRD1, Q7Z422]
selected by phage display (CRK 124-198, P46108): confidence 2 (active)

GPPSLNYIPPVLQLSG [TEX14, Q8IWB6]
selected by phage display (CEP55 160-217, Q53EZ4): confidence 2 (active)

GLLLMEEEGHSDLISF [TMEM94, Q12767]
selected by phage display (CLTC 1-364, Q00610): confidence 4 (active)

AQDFFQRWKQLSLPQQ [AP2A1, O95782]
selected by phage display (CALM1 2-149, P0DP23): confidence 2 (active)

PPFTDYRQPPLDYRQP [MAGI2, Q86UL8]
selected by phage display (CEP55 160-217, Q53EZ4): confidence 3 (active)

GGLLHWERLLGGLGGE [NCKAP5L, Q9HCH0]
selected by phage display (CALM1 2-149, P0DP23): confidence 2 (active)

PPATSYAPSDVPSGVA [MALL, Q13021]
selected by phage display (CEP55 160-217, Q53EZ4): confidence 2 (active)

MMLSEQAQKWFPTHVQ [RAB11FIP2, Q7L804]
selected by phage display (CALM1 2-149, P0DP23): confidence 2 (active)

GQVQVADLLGINGTGE [CCDC141, Q6ZP82]
selected by phage display (CLTC 1-364, Q00610): confidence 2 (active)

SADLIQFEERPQEPSE [MARF1, Q9Y4F3]
selected by phage display (CLTC 1-364, Q00610): confidence 3 (active)

PQSPPASMYGSTGSLL [PSD, A5PKW4]
selected by phage display (CEP55 160-217, Q53EZ4): confidence 2 (active)

QVPSLPLKDSQELTAS [ZKSCAN5, Q9Y2L8]
selected by phage display (CRK 124-198, P46108): confidence 4 (active)

TNWTLLKSDMNKPHLI [TTLL6, Q8N841]
selected by phage display (CALM1 2-149, P0DP23): confidence 2 (active)

NLPPPLPPKKYAITSV [USP53, Q70EK8]
selected by phage display (CRK 124-198, P46108): confidence 2 (active)

ANTLPVSGNLIDLYGN [MITF, O75030]
selected by phage display (CLTC 1-364, Q00610): confidence 3 (active)

DAKAPPTAAYAGAAPA [CEBPB, P17676]
selected by phage display (CEP55 160-217, Q53EZ4): confidence 4 (active)

WPLLRKQLEGRLALPS [SPATA31A6, Q5VVP1]
selected by phage display (CALM1 2-149, P0DP23): confidence 2 (active)

WSYLMHFLFDHSNLGS [OR52I1, Q8NGK6]
selected by phage display (CEP55 160-217, Q53EZ4): confidence 2 (active)

MAAWKSWTALRLAATV [TMX3, Q96JJ7]
selected by phage display (CALM1 2-149, P0DP23): confidence 2 (active)

DLLSGDLIFLGSDSHP [GJB5, O95377]
selected by phage display (CLTC 1-364, Q00610): confidence 3 (active)

SISSQVSSAVMKSLLA [IL16, Q14005]
selected by phage display (CALM1 2-149, P0DP23): confidence 2 (active)

APSLPGKGSGASVALM [ZNF469, Q96JG9]
selected by phage display (CRK 124-198, P46108): confidence 3 (active)

SNWSPLGPPSSPYGAA [MAML3, Q96JK9]
selected by phage display (CEP55 160-217, Q53EZ4): confidence 2 (active)

PVSSLAEPDLINFMDF [DENND4C, Q5VZ89]
selected by phage display (CLTC 1-364, Q00610): confidence 2 (active)

LSETVTKPPLPQKNTA [NSUN7, Q8NE18]
selected by phage display (CRK 124-198, P46108): confidence 3 (active)

LWLALRETVYDPSLPA [DISP2, A7MBM2]
selected by phage display (CALM1 2-149, P0DP23): confidence 3 (active)

TNLPDVPNKSAPSPTS [ZNF462, Q96JM2]
selected by phage display (CRK 124-198, P46108): confidence 2 (active)

EISNRWKLAQVQVQKD [EXOSC10, Q01780]
selected by phage display (CALM1 2-149, P0DP23): confidence 2 (active)

VGSLIDFGPEAPTSSP [KIAA0513, O60268]
selected by phage display (CLTC 1-364, Q00610): confidence 3 (active)

SLISWDEPGVDFYSKP [PIK3C2B, O00750]
selected by phage display (CLTC 1-364, Q00610): confidence 4 (active)

AWKTALLANVGTISAI [PERM1, Q5SV97]
selected by phage display (CALM1 2-149, P0DP23): confidence 2 (active)

PPVPPKSEAVREEARL [GAREM1, Q9H706]
selected by phage display (CRK 124-198, P46108): confidence 4 (active)

VTAGWTWPALRTLSSL [NFKBIE, O00221]
selected by phage display (CALM1 2-149, P0DP23): confidence 2 (active)

PYPKWNSVFDQLTQVV [MAP2K4, P45985]
selected by phage display (CALM1 2-149, P0DP23): confidence 3 (active)

AVPSNASWEQAMKMVV [PRPF40B, Q6NWY9]
selected by phage display (CALM1 2-149, P0DP23): confidence 2 (active)

LPLIDFADTPEAHVAV [GTSE1, Q9NYZ3]
selected by phage display (CLTC 1-364, Q00610): confidence 3 (active)

WKTLKERESILKLLDG [TADA3, O75528]
selected by phage display (CALM1 2-149, P0DP23): confidence 3 (active)

EVAFGKEGLWKLLGGF [GNL3, Q9BVP2]
selected by phage display (CALM1 2-149, P0DP23): confidence 2 (active)

DWSNLVDAAKAYEVQR [SIPA1L1, O43166]
selected by phage display (CALM1 2-149, P0DP23): confidence 3 (active)

AWKSLTDKVQEARSNA [KMT2A, Q03164]
selected by phage display (CALM1 2-149, P0DP23): confidence 2 (active)

SIPRSWPSAHSVSNIL [PAX1, P15863]
selected by phage display (CALM1 2-149, P0DP23): confidence 2 (active)

DRSWHQMVVRALSSQE [HSH2D, Q96JZ2]
selected by phage display (CALM1 2-149, P0DP23): confidence 2 (active)

MQIPQAPWPVVWAVLQ [PDCD1, Q15116]
selected by phage display (AP2B1 700-937, P63010): confidence 4 (active)

STWGTVKDSLKALSSA [SRARP, Q8NEQ6]
selected by phage display (CALM1 2-149, P0DP23): confidence 2 (active)

PPAAVYYAPAGPTSAQ [AKNA, Q7Z591]
selected by phage display (CEP55 160-217, Q53EZ4): confidence 3 (active)

SFWLFRVSPTTFPFLY [ATP8B3, O60423]
selected by phage display (CALM1 2-149, P0DP23): confidence 2 (active)

AWSDVVGRRSSLLAAI [MFSD9, Q8NBP5]
selected by phage display (CALM1 2-149, P0DP23): confidence 2 (active)

KWPSLATLAATPISSS [AGAP7P, Q5VUJ5]
selected by phage display (CALM1 2-149, P0DP23): confidence 3 (active)

AREPPADVWTPPARAS [TRIM25, Q14258]
selected by phage display (CEP55 160-217, Q53EZ4): confidence 2 (active)

WQRLQSNPHLKEGSVT [ACY1, Q03154]
selected by phage display (CALM1 2-149, P0DP23): confidence 2 (active)

PTPVLMNQPPQIAPKR [EIF4G1, Q04637]
selected by phage display (CRK 124-198, P46108): confidence 3 (active)

LWPVLRSDAFSGLTAL [FIGN, Q5HY92]
selected by phage display (CALM1 2-149, P0DP23): confidence 3 (active)

PPSADYSTPPHRTVPE [BAHD1, Q8TBE0]
selected by phage display (CEP55 160-217, Q53EZ4): confidence 3 (active)

GTHWRVLGLALLSVGV [CD3E, P07766]
selected by phage display (CALM1 2-149, P0DP23): confidence 3 (active)

LSIPVTSEPPALPPKP [DOCK4, Q8N1I0]
selected by phage display (CRK 124-198, P46108): confidence 2 (active)
